PubChem BioAssay AID1813 (Broad Institute, 2009)
About 2,500 (0.83%) of roughly 300,000 compounds were called active. Cut-off read from the data, not from the text of the source: active = inhibition above about 60%; inconclusive = no clear call, values can overlap the other calls; inactive = below that. The list comes from a sample in which actives are over-represented; it also holds similar structures and randomly drawn compounds.

Experiment: 5' untranslated region of α-synuclein, MLPCN primary screen (AID 1813);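 note: H4 neuroglioblastoma cells stably carrying SNCA 5'UTR luciferase fusion; 0% = DMSO wells and 100% = positive control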
Details: alpha-synuclein 5'UTR reporter, inhibitor activity; active compounds read high; tested at 7.5 µM

inhibition, active:
Cc1cccc2cc3c(N)c(C(=O)N4CCCc5ccccc54)sc3nc12 85.2%
COc1ccc2c3c1O[C@H]1C[C@@H](O)C=C[C@@]31CCN(C)C2 62%
O=C(CN1C(=O)c2ccccc2S1(=O)=O)N1CCc2ccccc21 93.5%
CC(=O)NNC(=O)c1csc(Cc2c(Cl)sc3ccc(Cl)cc23)n1 67.1%
CC(C)(C)C(=O)Nc1ccc(C(=O)N/N=C/c2ccccc2OC(=O)c2ccc(Cl)cc2Cl)cc1 65.2%
COc1cccc(/C=N/Nc2cc(C)nc(-c3ccccc3O)n2)c1O 82.8%
CC[C@]1(O)C[C@@H]2CN(CCc3c([nH]c4ccccc34)[C@@](C(=O)OC)(c3cc4c(cc3OC)N(C)[C@H]3[C@@](O)(C(=O)OC)[C@H](OC(C)=O)[C@]5(CC)C=CCN6CC[C@]43[C@@H]65)C2)C1 77.2%
O=C(NC(Nc1nc2ccc([N+](=O)[O-])cc2s1)(C(F)(F)F)C(F)(F)F)c1ccccc1 94.1%
CCC(C)Cn1c(O)cc2nn(-c3nc4ccccc4s3)c(=O)c-2c1C (stereo unspecified) 97.8%
O=C(c1ccc(Cl)cc1)N1N=C(c2ccccn2)CC1(O)C(F)(F)F (stereo unspecified) 68.6%
CCC(C)(C)c1ccc(Oc2ccc(NC(=O)COC(=O)C3=COCCO3)cc2)cc1 90.6%
CC[C@]1(O)CC2CN(CCc3c([nH]c4ccccc34)[C@@](C(=O)OC)(c3cc4c(cc3OC)N(C=O)[C@H]3[C@@](O)(C(=O)OC)[C@H](OC(C)=O)[C@]5(CC)C=CCN6CC[C@]43[C@@H]65)C2)C1 (stereo partly specified) 102%
C(=N\Nc1ccc2ccccc2n1)/c1ccc2c(c1)OCO2 88.2%

inhibition, inactive:
Fc1ccc(-n2c(Cc3ccccc3)nnc2SCc2nc(-c3ccc(Cl)cc3)no2)cc1 -3.62%
COc1ccc(CC(=O)NC(C)CCc2ccccc2)cc1 (stereo unspecified) 1.27%
OCCC1CN(Cc2ccc3nsnc3c2)CCN1C1CCCCC1 (stereo unspecified) -4.85%
Cc1nc(-c2nnc(SCC(=O)Nc3cc(C(F)(F)F)cc(C(F)(F)F)c3)n2C)cs1 15.6%
Cc1cc(OC(=O)c2ccccc2Cl)ccc1N1C(=O)CCC1=O -3.87%
COCCNc1nc(N)c([N+](=O)[O-])c(N2CCCCCC2)n1 17.3%
CC(C)C(NS(=O)(=O)c1cccs1)C(=O)Nc1nc(C(C)(C)C)cs1 (stereo unspecified) 24.5%
Cc1cc(NC(=O)C(C)N2C(=O)c3ccccc3S2(=O)=O)no1 (stereo unspecified) -18.2%
O=C(/C=C/c1cccc([N+](=O)[O-])c1)N1CCN(Cc2ccccc2)CC1 -15.7%
CCOC(=O)N1CCN(S(=O)(=O)c2ccc(OC)cc2)CC1 4.08%
CCOC(=O)c1ccccc1C(=O)N1CCOCCOCCOCC1 7.43%
COc1ccc(CN2CCC(n3nccc3NC(=O)CCCc3ccccc3)CC2)cc1C 23.5%
C/C(=N\Nc1nc2ccccc2[nH]1)c1cccs1 -116%
CCn1c(CNC(=O)c2cc(OC)c(OC)c(OC)c2)cc2cc(C)ccc21 -1.14%
CC(C)S(=O)(=O)c1csc(NC(=O)Nc2ccc(Cl)cc2)c1Cl -49.4%
Cc1ccc(C(=O)Nc2nnc(C3=COCCO3)o2)cc1C -10.3%
S=C(c1ccccc1)N1CCCC1 4.96%
COc1ccc(/C=C2\SC(=S)N(CCC(=O)Nc3cccc(C(=O)O)c3)C2=O)cc1OC 6.81%
Cc1nc2ccccc2c(=O)n1-c1ccc(F)c(NC(=O)c2cccs2)c1 9.3%
CCn1c(=O)c(C(=O)NCc2ccc3c(c2)OCO3)c(O)c2ccccc21 11.8%
CCCCCc1ccc(-c2ccc(C(=O)O)cc2)nc1 -19.1%
CCOC(=O)N1CCN(C(=O)C(=O)Nc2sc3c(c2C#N)CC(C)(C)OC3)CC1 -17.6%
COC(=O)c1ccc(NS(=O)(=O)c2cc3c4c(c2)C(C)C(=O)N4CCC3)cc1 (stereo unspecified) 8.87%
COc1ccc(-c2cn(-c3ccc(OC)cc3)c(=S)[nH]2)cc1 -129%
Cc1c(C(=O)N2CCCc3ccccc32)oc2ccccc12 -96.2%
COc1cccc(-c2cc(C(=O)N3CCN(c4ccccc4OC)CC3)no2)c1 -4.47%
CSc1ncc(Sc2ccccc2)c(C(=O)O)n1 9.17%
CN(C)c1ccc(/C=N\S(=O)(=O)c2ccccc2)cc1 -6.91%
Cc1ccc2nc(SC(C)C(=O)NCc3ccco3)[nH]c2c1 (stereo unspecified) 30%
COc1cc2cc(C(=O)N/N=C/c3cccc(OC)c3OC)[nH]c2cc1OC 22.3%
Cc1cccnc1NC(=O)c1cccc(S(=O)(=O)N2CCN(c3ccc(F)cc3)CC2)c1 26.9%
COC(=O)C1=C(C)NC(=O)CC1c1ccccc1OC (stereo unspecified) 2.02%
CCOC(=O)N1CCN(C(=O)c2ccccc2SCC(=O)NCC2CCCCC2)CC1 -17.7%
Cc1ccc(NC(=O)OCc2cncs2)cc1 -112%
O=C(NCCCCCCCCCNC(=O)C(F)(F)F)C(F)(F)F 9.8%
CN1CCCC(OC(=O)COc2ccc(Br)cc2)C1 (stereo unspecified) 4.45%
COc1cc2c(cc1OC)C(c1ccncc1)CC(=O)N2 (stereo unspecified) 21.6%
O=c1c2cc(-c3ccccc3)sc2nc2n1N=C(c1cccs1)CS2 -105%
Cc1cc(OC(=O)c2ccc(OC(C)C)cc2)c([N+](=O)[O-])c(=O)[nH]1 -3.29%
O=C(CN1CCOCC1)Nc1cccc([N+](=O)[O-])c1 1.99%
COC(=O)COc1cccc2c(=O)n(CC(=O)NCc3ccccc3)ccc12 -24.3%
CCCCn1c(CCCNC(=O)CC)nc2ccccc21 -5.46%
O=C(COC(=O)c1ccc(NS(=O)(=O)c2cccs2)cc1O)Nc1ccc(F)cc1 7.94%
